# HePTP inh: human HePTP phosphatase inhibition; P35236; recombinant HePTP phosphatase activity, OD absorbance; inhibition, % at 20 µM; 0.64% of 110,000 active; AID 521; in the data active = inhibition above about 50%
# Target sequence (P35236 whole entry, looked up): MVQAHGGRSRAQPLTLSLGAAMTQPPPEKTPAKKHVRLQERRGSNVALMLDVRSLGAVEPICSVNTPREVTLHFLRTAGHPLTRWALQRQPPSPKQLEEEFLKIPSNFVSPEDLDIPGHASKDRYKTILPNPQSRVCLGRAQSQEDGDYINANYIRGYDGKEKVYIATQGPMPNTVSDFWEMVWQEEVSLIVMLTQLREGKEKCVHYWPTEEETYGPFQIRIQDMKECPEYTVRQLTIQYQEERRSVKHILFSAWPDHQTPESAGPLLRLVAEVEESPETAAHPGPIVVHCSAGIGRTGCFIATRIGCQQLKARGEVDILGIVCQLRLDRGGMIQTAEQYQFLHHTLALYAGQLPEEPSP
# Ecoli WT expand: blocks growth of wild type E. coli BW25113; OD600 absorbance; growth inhibition, % at 100 µM; 0.15% of 98,000 active; AID 710;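 active = growth inhibition above about 50% at one test dose, limit read from the data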;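 note: growth measured after 20 h incubation at 37 °C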
# PLAP act: activates human placental alkaline phosphatase; P05187; purified PLAP enzyme, luminescent substrate read-out; hits give high values; activation fold at 20 µM; 1.2% of 96,000 active; AID 696; in the data active = activation fold above about 2
# TNAP act mid DEA: human TNAP activation, intermediate phosphate acceptor; 64,000 tested, under 10 active; purified TNAP, CDP-star luminescence, 100 mM DEA, 30 min; hits give high values; scale: 0 levamisole-inhibited, 1 vehicle-only enzyme; P05186; AID 813; activation factor at 20 µM;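 active = activation factor of at least 2 at 20 µM, relative to controls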
# Hits are given with their value; . = inactive; / = not tested or not shown. An excerpt weighted towards active compounds, which were near 1.3% of everything screened.
SMILES,HePTP inh,Ecoli WT expand,PLAP act,TNAP act mid DEA
O=C(O)c1cccc(-c2ccc(C=C3C(=O)c4ccccc4C3=O)o2)c1,98,/,/,/
CCOc1ccc2nc(NC(=O)C(NS(=O)(=O)c3cccs3)C(C)C)sc2c1 (configuration not stated),.,.,.,.
O=C1NN(c2ccc(F)cc2)C(=O)/C1=C\c1ccc(-c2cccc(C(=O)O)c2)o1,102,/,/,/
Cc1cc(C)cc(NC(=O)CSc2nc3ccncc3[nH]2)c1,/,.,2.2,/
COc1ccc(CCNc2ncnc3[nH]ncc23)cc1OC,.,.,2,.
CCOc1ccccc1N1CCN(C(=O)c2ccccc2)CC1,.,.,.,.
O=C(CSc1nnnn1-c1ccc2c(c1)OCCO2)c1cccc2c1OCCO2,.,.,.,.
CCN(C(N)=S)c1ccccc1,/,.,.,/
Cc1cc(C)n(-c2nc(NCCC(C)C)c3c4c(sc3n2)COC(C)(C)C4)n1,/,.,2.9,/
O=C1N=c2ccccc2=C1c1s/c(=N/N=C2/C(=O)Nc3ccccc32)n(-c2ccc(O)cc2)c1O,98,/,/,/
COc1cc(C2c3c(-c4cc(C)cc(C)c4O)n[nH]c3C(=O)N2CCCO)cc(OC)c1OC (configuration not stated),.,.,2.1,.
CC(=O)Nc1ccc(C(=O)N2CCN(C(=O)c3ccco3)CC2)cc1,.,.,.,.
O=C1/C(=C/c2cccnc2)SC(=S)N1Cc1ccco1,.,/,/,/
Cc1ccc(C(=O)Nc2nc3ccccc3n2CCN2CCCC2)cc1,.,.,2.8,.
COc1ccc(N(C(=O)Cn2nnc(-c3ccc(Cl)cc3)n2)C(C(=O)NCC2CCCO2)c2ccc(C)cc2)cc1 (configuration not stated),/,.,.,/
Cc1cc(C)n(-c2nc(-n3nc(C)cc3C)c3c4c(sc3n2)COC(C)(C)C4)n1,.,.,.,.
COc1ccc2nc(NC(=O)C3CCN(S(=O)(=O)c4cccc5nsnc45)CC3)sc2c1,.,.,.,.
O=C1NC(=O)C(=Cc2ccc(Cl)c([N+](=O)[O-])c2)C(=O)N1,96,/,/,/
N#C/C(=C(/O)CN1C(=O)c2ccccc2C1=O)c1nc2ccccc2[nH]1,.,.,2.1,.
O=C(CN(C(=O)Cn1nnc(-c2cccs2)n1)c1ccc2c(c1)OCCO2)NCc1ccccc1,/,.,2.1,/
O=C(c1ccc2c(=O)n3c(nc2c1)CCCCC3)N1CCN(C(c2ccccc2)c2ccccc2)CC1,/,.,.,/
Nc1nnc(SCc2ccc(Cl)c(Cl)c2)s1,.,/,/,/
COc1ccc(C2(O)CCN(CCCCOc3ccccc3)CC2)cc1,.,.,2.1,.
COc1ccc(-c2nnc(NC(=O)c3ccc(F)cc3)o2)cc1,/,51,.,/
N#C/C(=C(/O)CCCN1C(=O)c2ccccc2C1=O)c1nc2ccccc2[nH]1,.,/,/,/
SMILES,HePTP inh,Ecoli WT expand,PLAP act,TNAP act mid DEA
CCc1ccccc1N1C(=O)C2C(c3ccccc3Cl)OC3(C(=O)c4ccccc4C3=O)C2C1=O (configuration not stated),104,/,/,/
CC(C)OC(=O)C(C)(C)Oc1ccc(C(=O)c2ccc(Cl)cc2)cc1,.,/,/,.
O=C(Nc1nc2ccccc2n1CCN1CCCC1)c1ccc(Cl)cc1,.,.,.,.
COC(=O)c1ccc(NC(=O)CN(C2CCCCC2)S(C)(=O)=O)cc1,.,.,2,.
COc1ccc(C(=O)CSc2nc(N)nc(SC)c2C#N)cc1,/,.,.,/
C/C(O)=C(\C#N)c1nc2ccccc2[nH]1,/,.,.,/
CCC(C)(C)n1nnnc1C(c1ccc2ncccc2c1)N1CCN(c2nc3ccccc3s2)CC1 (configuration not stated),.,.,.,.
CN(C)c1ccc(/C=C2/C(=O)N(c3ccc([N+](=O)[O-])cc3)N=C2N2CCOCC2)cc1,/,.,.,/
CCOc1ccc2nc(NC(=O)C(CCSC)NS(=O)(=O)c3cccs3)sc2c1 (configuration not stated),.,.,2.4,.
Clc1ccc(CSc2nc3ccncc3[nH]2)cc1,/,.,.,/
CCOC(=O)N/N=C(\C)c1ccccn1,.,/,/,/
CCn1c(SCC(=O)NNC(=O)Cc2ccccc2)nnc1-c1ccccc1,/,.,2.4,/
CN(C)c1ccc(CNC2CC(C)(C)NC(C)(C)C2)cc1,.,.,.,.
O=C(c1nn2c(c1Cl)NC(c1ccc(Cl)cc1)CC2C(F)(F)F)N1CCN(c2ccccc2)CC1 (configuration not stated),.,/,/,/
O=C(CN(CCc1ccccc1)C(=O)Cn1nnc(-c2cccs2)n1)NCc1ccco1,.,.,.,.
Cc1ccc(Cl)cc1N1CCN(C(=O)Cc2cn(C)c3ccccc23)CC1,/,.,2,/
COC(=O)c1cc(-c2ccc(Cl)s2)nc2ccccc12,.,/,/,/
CCOc1ccc(NC(=O)c2cc(OCC)c(OCC)c(OCC)c2)c([N+](=O)[O-])c1,54,/,/,/
CC1(C)Cc2ccccc2-c2nc(NCCO)n(-c3ccccc3)c(=O)c21,.,.,.,.
Cc1ccc(CNC(=O)CSc2nc3n[nH]c(C)c3c(=N)n2-c2cccc(C)c2)cc1,/,.,2.5,/
Cc1c(NC(=O)c2ccc3c4c(cccc24)CC3)c(=O)n(-c2ccccc2)n1C,.,.,.,/
